From PubChem BioAssay (NCI) come the findings set out here.

This is part of a sample that, as a whole, favours compounds with a hit. Of some 83,000 tested, about 20% had one in any assay.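 Each cell line was grown in a 96-well plate and treated with one concentration of compound for 48 hours. Values below 10 were considered active.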 Values without a mark were called inactive. Calls of active or inactive are those of the source.

Holding throughout (experiment): NCI-60 one-dose screen, 48 h (100 = growth as untreated, 0 = no growth, -100 = all killed)
For one test, the system named is HCT-15 colon. The following applies: 10 µM unless noted.
A further test deals with HT29 colon. The following applies: 10 µM unless noted.
Another test has as its system SNB-75 CNS. The following applies: 10 µM unless noted.
For a further test, the system named is SNB-19 CNS. The settings on record: 10 µM unless noted.
The test system of the next test is U251 CNS. The following applies: 10 µM unless noted.
The next test relates to PC-3 prostate. The settings on record: 10 µM unless noted.
A further test deals with SK-MEL-5 melanoma. The following applies: 10 µM unless noted.
In another test the test system is UACC-62 melanoma. The following applies: 10 µM unless noted.
The test system of a further test is LOX IMVI melanoma. The settings on record: 10 µM unless noted.
The test system of another test is SK-MEL-28 melanoma. The following applies: 10 µM unless noted.
Another test deals with EKVX NSCLC. The settings on record: 10 µM unless noted.
A further test deals with SN12C renal. The following applies: 10 µM unless noted.
In a further test the test system is UO-31 renal. The settings on record: 10 µM unless noted.
The next test concerns TK-10 renal. The following applies: 10 µM unless noted.
The next test relates to ACHN renal. The following applies: 10 µM unless noted.
In another test the test system is CAKI-1 renal. The following applies: 10 µM unless noted.
For a further test, the system named is HL-60(TB) leukemia. The settings on record: 10 µM unless noted.
A further test deals with CCRF-CEM leukemia. The settings on record: 10 µM unless noted.
Another test relates to A498 renal. The following applies: 10 µM.
Another test has as its system SK-MEL-2 melanoma. The settings on record: 10 µM unless noted.

Consider `CCCOC(=O)N[C@H]1CCc2c(Br)c(OC)c(OC)c(OC)c2-c2ccc(SC)c(=O)cc21`, for which the growth is 7.9% (active) in the test with HCT-15 colon; 12.2% in the test with HT29 colon; 19.6% with SNB-75 CNS; 23.1% with SNB-19 CNS; 17.6% in the test with U251 CNS; 21.1% with PC-3 prostate. The growth in the test on SK-MEL-5 melanoma is -29.9% (active); with UACC-62 melanoma it was 17.8%; in the test on LOX IMVI melanoma it was 8.1% (active); with SK-MEL-28 melanoma, 64.7%; with EKVX NSCLC it was 40.3%; in the test on SN12C renal, 14.1%. The growth is 20.7% with UO-31 renal; 43% in the test with TK-10 renal; 27.6% in the test with ACHN renal; 11.2% in the test on CAKI-1 renal; -25.7% (active) in the test on HL-60(TB) leukemia; 5.05% (active) in the test on CCRF-CEM leukemia.

With `COc1cc(/C=C\c2cc(OC)c(OC)c(OC)c2)cc(NS(=O)(=O)c2cccc(Cl)c2)c1OC`, the growth is 10.9% in the test with HCT-15 colon; 15.3% with HT29 colon; 64.5% in the test with SNB-75 CNS; 41.2% in the test with SNB-19 CNS; 11.1% with U251 CNS; 35.1% with PC-3 prostate. For the same compound, the growth in the test on SK-MEL-5 melanoma was -29.4% (active); in the test on UACC-62 melanoma, 36.1%; with LOX IMVI melanoma it was 20%; in the test on SK-MEL-28 melanoma it was 64%; in the test on SN12C renal, 27.7%; in the test on UO-31 renal it was 32.1%. In addition, the growth in the test on TK-10 renal is 63.3%; in the test with ACHN renal it was 16.4%; with CAKI-1 renal it was 11.4%; with CCRF-CEM leukemia, 9.72% (active).

Turning to `CC(=O)[O][Hg][O]C(C)=O`, the growth with HCT-15 colon is 93.8%; in the test on HT29 colon it was 73.8%; with SNB-75 CNS, 72.6%; in the test with SNB-19 CNS, 110%; with U251 CNS it was 84.6%; in the test with PC-3 prostate, 86.3%. For the same compound, the growth in the test on SK-MEL-5 melanoma is 102%; in the test with UACC-62 melanoma, 97.2%; in the test on LOX IMVI melanoma, 70.9%; with SK-MEL-28 melanoma, 106%; with SN12C renal it was 106%; with UO-31 renal, 96.9%. Also, the growth with TK-10 renal is 138%; with ACHN renal, 108%; in the test on CAKI-1 renal, 92.3%; in the test on A498 renal, 117%; in the test on HL-60(TB) leukemia it was 35.2%; in the test with CCRF-CEM leukemia it was 27.8%.

Take `CSc1nc(Cl)cc(N2CC2)n1`: the growth in the test with HCT-15 colon is 100%; in the test with HT29 colon, 112%; in the test with SNB-75 CNS it was 110%; in the test on SNB-19 CNS it was 108%; in the test with U251 CNS, 110%; in the test on PC-3 prostate, 92.5%. The growth in the test on SK-MEL-5 melanoma was 105%; with UACC-62 melanoma, 97.9%; in the test on LOX IMVI melanoma, 111%; in the test on SK-MEL-2 melanoma, 120%; with EKVX NSCLC it was 106%; with SN12C renal, 104%. In addition, the growth with UO-31 renal is 114%; in the test with ACHN renal it was 109%; in the test with CAKI-1 renal, 98.3%; in the test on A498 renal it was 122%; with HL-60(TB) leukemia it was 96.6%; in the test with CCRF-CEM leukemia it was 77.6%.

In the case of `COc1ccc(/C=C\c2cc(OC)c(OC)c(OC)c2)cc1OCC(=O)Nc1nc2ccc(OC(F)(F)F)cc2s1`, the growth in the test on HCT-15 colon is 22.2%; with HT29 colon, 97.5%; with SNB-75 CNS, 7.25% (active); in the test on SNB-19 CNS, 42.7%; with U251 CNS, 26%; with PC-3 prostate, 34%. For the same compound, the growth was 27.3% in the test on SK-MEL-5 melanoma; 31.1% in the test with UACC-62 melanoma; 27.1% in the test on LOX IMVI melanoma; 15.6% in the test on SK-MEL-2 melanoma; 77% in the test on EKVX NSCLC; 49.7% in the test on SN12C renal. For the same compound, the growth in the test with UO-31 renal was 25.4%; in the test on TK-10 renal it was 47%; in the test with ACHN renal, 43.5%; in the test with CAKI-1 renal it was 35.2%; with A498 renal it was 30.2%; in the test with HL-60(TB) leukemia, 52.3%. Further, the growth in the test on CCRF-CEM leukemia is 28.2%.

As to `CCC(O)(CN)c1ccccc1` (stereo not given), the growth in the test with HCT-15 colon was 103%; in the test on HT29 colon, 95.6%; in the test on SNB-75 CNS it was 93.5%; in the test with SNB-19 CNS, 106%; with U251 CNS it was 93.6%; with PC-3 prostate, 87.5%. The growth is 98.9% in the test on SK-MEL-5 melanoma; 100% in the test with UACC-62 melanoma; 105% with LOX IMVI melanoma; 115% with SK-MEL-28 melanoma; 98.3% in the test on EKVX NSCLC; 89.7% in the test with UO-31 renal. Besides, the growth with TK-10 renal is 101%; in the test on ACHN renal it was 105%; in the test on CAKI-1 renal, 96.3%; in the test with A498 renal it was 86.7%; in the test with HL-60(TB) leukemia, 101%; in the test on CCRF-CEM leukemia, 90.1%.

As to `CN(C)C1C(=O)C(C(N)=O)=C(O)C2(O)C(=O)C3=C(O)c4c(O)cccc4C(C)(O)C3CC12.[Cl][Sb]([Cl])[Cl]` (stereo not given), the growth in the test on HCT-15 colon is 26.7%; in the test with HT29 colon it was 38.5%; with SNB-75 CNS, 40.5%; with SNB-19 CNS, 36.6%; in the test on U251 CNS, 10.8%; with PC-3 prostate it was 15.9%. Also, the growth in the test on SK-MEL-5 melanoma was 15.6%; with UACC-62 melanoma, 26.4%; with LOX IMVI melanoma, 25.8%; in the test on SK-MEL-2 melanoma, -7.83% (active); in the test on EKVX NSCLC it was 41%; in the test on SN12C renal, 41.8%. For the same compound, the growth with UO-31 renal was 54.7%; in the test with TK-10 renal, 42.4%; in the test with CAKI-1 renal it was 12.3%; in the test on HL-60(TB) leukemia it was 31.4%; with CCRF-CEM leukemia, 17%.

Turning to `CC(C)OC(=O)[C@H](C)NP(=O)(Oc1ccccc1)C1CCCN(O)C1=O` (stereo not given in full), the growth in the test with HCT-15 colon is 93.1%; in the test with HT29 colon, 91.7%; in the test with SNB-75 CNS, 108%; in the test with SNB-19 CNS, 98.8%; in the test on U251 CNS it was 105%; in the test with PC-3 prostate it was 94.5%. Moreover, the growth was 99.2% in the test with SK-MEL-5 melanoma; 71.8% in the test with UACC-62 melanoma; 85.3% with LOX IMVI melanoma; 52.2% with SK-MEL-28 melanoma; 93.4% with EKVX NSCLC; 99.2% in the test on SN12C renal. In addition, the growth with TK-10 renal is 99.5%; in the test with ACHN renal it was 79.4%; in the test with CAKI-1 renal, 104%; in the test with HL-60(TB) leukemia, 94.1%; in the test with CCRF-CEM leukemia, 91.3%.

Turning to `CN[C@]1(c2ccccc2Cl)CCCC[C@H]1NCCCN1CCN(C)CC1`, the growth in the test on HCT-15 colon is 99%; with HT29 colon, 96%; in the test with SNB-75 CNS, 82%; with SNB-19 CNS, 102%; with U251 CNS, 103%; in the test on PC-3 prostate, 91.5%. For the same compound, the growth with SK-MEL-5 melanoma was 97.7%; in the test on UACC-62 melanoma, 104%; in the test with LOX IMVI melanoma, 96.4%; with SK-MEL-28 melanoma it was 112%; in the test with EKVX NSCLC, 92%; with SN12C renal it was 97.4%. The growth in the test on UO-31 renal is 76.3%; with TK-10 renal, 96.4%; with ACHN renal, 108%; with CAKI-1 renal, 87.3%; with HL-60(TB) leukemia, 93.9%; in the test on CCRF-CEM leukemia, 99.6%.

As for `C/C=C(\C)C(=O)O[C@@H]1C(O)[C@H]2OC(COC(=O)CCC(=O)CCCCCC[C@H](CCCCC)O[C@@H]3OC(C)[C@H](OC(C)=O)C(O)[C@H]3O2)[C@H]1OC(=O)/C=C/c1ccccc1` (stereo not given in full), the growth in the test with HCT-15 colon was 13%; with HT29 colon, 5.27% (active); with SNB-75 CNS it was 1.65% (active); with SNB-19 CNS, 34.7%; in the test with U251 CNS, 8.26% (active); with PC-3 prostate, 21.3%. The growth was -79.1% (active) in the test on SK-MEL-5 melanoma; -46.8% (active) in the test on UACC-62 melanoma; -49.9% (active) with LOX IMVI melanoma; 18.5% in the test with SK-MEL-28 melanoma; 24.1% in the test with EKVX NSCLC; 17.2% in the test with SN12C renal. The growth in the test with UO-31 renal was 15%; with TK-10 renal it was 11.7%; in the test on ACHN renal, 12%; in the test on A498 renal, 14.8%; in the test with HL-60(TB) leukemia, 17.8%; in the test on CCRF-CEM leukemia, 24.2%.

Take `COC(=O)C12CC(NC(=O)c3csc([C@@H](C[C@H](C(C)C)N(C)C(=O)[C@@H](NC(=O)[C@H]4CCCCN4C)C4CC4)OC(C)=O)n3)(C1)C2`: the growth in the test on HCT-15 colon is 14.1%; in the test on HT29 colon, -8.13% (active); in the test on SNB-75 CNS, 43.4%; in the test on SNB-19 CNS it was 39.6%; in the test with U251 CNS it was 11.8%; with PC-3 prostate, 23.4%. Further, the growth with SK-MEL-5 melanoma was -22.5% (active); in the test on UACC-62 melanoma, 58.6%; in the test on LOX IMVI melanoma it was 15.7%; with SK-MEL-28 melanoma it was 60.1%; with EKVX NSCLC it was 59.8%; with SN12C renal it was 37.9%. The growth in the test on UO-31 renal is 48.5%; with TK-10 renal, 39.2%; with ACHN renal, 33.6%; in the test with CAKI-1 renal it was 38.6%; with A498 renal it was -5.31% (active); with CCRF-CEM leukemia, 17.2%.
